Assay outcomes: PubChem, National Center for Advancing Translational Sciences (NCATS)
HT1080 IDH1KD tx – kills HT-1080 cells with IDH1 knockdown. HT-1080 IDH1 knockdown viability, ATP luminescence, 48 h. actives 2% (n = 360,000). Potency, µM (titrated, usually from 46.1 µM), without a hit: top-dose activity, negative = toxicity, hits mostly cytotoxic. AID 686971;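 also: 0% = DMSO wells and -100% = cell-free medium wells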
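Using the IDH1-knockdown HT-1080 line run in the same batch and compound series as the NT line, viability after 48 h at 37 °C was determined by CellTiter-Glo luminescence and expressed as % activity.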
KB-3-1 cytotox – kills parental KB-3-1 adenocarcinoma cells | Potency, µM (highest dose often 46.1 µM), actives largely listed as cytotoxic | actives 1.4% (n = 400,000) | KB-3-1 viability, CellTiter-Glo ATP luminescence, 72 h | AID 1347075; also: % is scaled to controls: 0 for no effect and ±100 for the full control effect; nearly all actives have a fitted effect of over 60% in size
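KB-3-1 parental drug-naive adenocarcinoma cells in DMEM/10% FBS, incubated 72 h at 37 C with pin-transferred compounds across a concentration series. Viability by CellTiter-Glo luminescence; concentration-response curves fitted after normalization.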
SW480 rereplic – DNA re-replication induction in SW480 cells; SW480 DNA re-replication, Hoechst DNA content imaging, 48 h; Potency, µM (highest dose often 46.1 µM), without a hit: at the highest dose re-replication activation, usual class: activators; actives 1.8% (n = 340,000); AID 624297; also: % of control where 0% means no effect; nearly all actives have a fitted effect of over 55% in size
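DNA re-replication was detected as more nuclei of elevated Hoechst intensity after 48 hr exposure to compound (23 nL pinned per well of 250 cells).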
MCF10A rereplic – DNA re-replication induction in MCF 10a cells | MCF 10A DNA re-replication, Hoechst nuclear intensity, 48 h | Potency, µM (doses to about 46.1 µM), inactives show at the top dose activity, positive = re-replication, usual class: activators | actives 2.9% (n = 350,000); also: % of control where 0% means no effect; nearly all actives have a fitted effect of over 50% in size
KB-V1 MDR tox – KB-V1 MDR subline cytotoxicity; KB-V1 MDR cells viability, CellTiter-Glo, 72 h; actives 3.4% (n = 400,000); AID 1347076; Potency, µM (doses to about 46.1 µM), most hits filed as cytotoxic; also: % is scaled to controls: 0 for no effect and ±100 for the full control effect; nearly all actives have a fitted effect of over 60% in size
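Following 72 h at 37 degrees C with compound, KB-V1 cell viability was read by CellTiter-Glo luminescence, medium being phenol-red-free DMEM plus 10% FBS; concentration-response parameters came from normalized, curve-fitted qHTS data.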
HT1080-NT tox – kills 2HG-producing HT-1080-NT fibrosarcoma cells | Potency, µM (top dose mostly 46.1 µM), for inactives: at the top dose activity, negative = less viability, most hits filed as cytotoxic | HT-1080-NT fibrosarcoma viability, CellTiter-Glo ATP luminescence, 48 h | actives 1.6% (n = 360,000);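 also: NT is the 2HG producing partner of a matched IDH1 knockdown line; 0% = DMSO-treated cells and -100% = media-only wells without cells; nearly all actives have a fitted effect of over 55% in size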
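Compounds were tested in concentration-response format on HT-1080-NT cells for 48 hours at 37 degrees C. Cell viability came from CellTiter-Glo luminescence; curves were classified by r2, response magnitude and activity.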
The depositor's hits bear a star; i = inactive; u = inconclusive; x = no result given; [ ] = remark or other dose. Hits are enriched below; roughly 7.9% of the tested compounds scored in any of these assays. Calls follow the shape of the dose curve; as a rule, active = well fitted curve in the direction sought with a large enough effect; inconclusive = small, poorly fitted or top-dose-only effect, or another doubt; inactive = no such curve, though single readings can be large; an effect the other way counts as inactive or inconclusive. Potency is read from the fitted curve at half-maximal effect.

SMILES	HT1080 IDH1KD tx	KB-3-1 cytotox	SW480 rereplic	MCF10A rereplic	KB-V1 MDR tox	HT1080-NT tox
O=C(Nc1ncc(Cc2cccc(Cl)c2)s1)c1cccs1	u	u	13.7%	u	13µM*	u
O=C(Nc1ccccc1)C1Cc2c(-c3ccccc3Oc3ccccc3)ccnc2O1 (stereo not given)	u	i	x	x	i	u
COc1ccc(-c2csc3ncnc(N4CCN(c5ccccc5[N+](=O)[O-])CC4)c23)cc1	-28.8%	x	u	16.4µM*	x	-22.7%
CCN(CC)C(=O)CSc1nc(C)cc(C)c1C#N	16.0%	i	-6.2%	1.0%	i	20.9%
O=C(CCCNS(=O)(=O)c1cccc2nsnc12)NCc1ccc(F)cc1	-2.9%	i	2.7%	5.4%	u	-1.4%
Cc1ccccc1NC(=O)c1cc(C(=O)c2cc(Cl)ccc2O)cn(-c2ccccc2C)c1=O	u	i	x	22.9%	9.2µM*	u
C/C(=N\NC(=O)C(C)Nc1cccc(Cl)c1)c1ccc([N+](=O)[O-])cc1 (stereo not given)	-14.3%	i	-123.9%	-80.9%	18.4µM*	0.0%
COc1ccc(NC(=S)NC(NC(=O)/C=C/c2ccccc2)C(Cl)(Cl)Cl)cc1 (stereo not given)	u	u	25.3%	u	i	u
CCOC(=O)/C(C#N)=C/N=c1ccc(C)cn1C	u	i	-7.0%	0.0%	i	22.5%
COc1ccc(C(=O)O)cc1S(=O)(=O)N(C)CCc1cccnc1	10.9%	i	-3.0%	-2.4%	i	12.5%
CC1=CC(c2ccccc2)n2nc(N3C(=O)C4CC=CCC4C3=O)nc2N1 (stereo not given)	14.7%	i	-4.1%	22.5%	i	13.0%
CCOC(=O)/C(C#N)=C/Nc1cc(C(=O)OCC)cc2c(OC)c(OC)ccc12	-5.8%	i	23.1µM*	2.59µM*	i	-0.1%
O=C1CCCc2c1[nH]c1ccc(CN3CCCCC3)cc21	10µM*	i	-0.6%	14.9%	u	u
COc1ccc(S(=O)(=O)Nc2cc(Cl)ccc2OC)cc1	u	3.66µM*	2.91µM*	3.26µM*	5.8µM*	6.51µM*
COc1ccc(OC)c(/C=C2\N=C(c3ccccc3)OC2=O)c1	3.9%	i	-1.6%	-10.8%	i	2.3%
NS(=O)(=O)c1ccc(N=Nc2ccc(O)c3ncccc23)cc1	23.1µM*	u	u	u	i	u
C(=NN=C1c2ccccc2-c2ccccc21)c1c[nH]c2ccccc12	u	u	9.2%	u	23.1µM*	-9.9%
CCOC(=O)CNC(=S)n1ncnc1N	11.4%	i	5.8µM*	-7.0%	i	13.2%
COc1ccc(NC(=O)CSCC(=O)N(C)Cc2ccc(Cl)c(Cl)c2)cc1	-16.4%	i	0.6%	25.1%	i	-9.4%
Cc1cc(=O)oc2cc(OCC(=O)N3c4ccccc4CC3C)ccc12 (stereo not given)	2.59µM*	2.91µM*	1.64µM*	2.51µM*	2.59µM*	2.59µM*
COc1ccccc1C1(O)CCN(C(=O)c2cccs2)CC1	-3.9%	i	-1.7%	0.9%	20.6µM*	-2.1%
OCC1(Cc2cccc(Cl)c2)CCCN(Cc2cn[nH]c2C2CCCCC2)C1 (stereo not given)	-3.7%	i	u	-0.7%	i	2.3%
CCOc1ccc(NC(=O)CN(C)C(=O)CCCc2c[nH]c3ccccc23)cc1OCC	4.9%	i	0.6%	-5.4%	i	3.7%
Cc1sc2ncnc(OCC(=O)N3CCN(S(=O)(=O)c4ccc(Cl)cc4)CC3)c2c1C	4.6%	i	9.4%	5.7%	i	-0.2%
COC(=O)c1cc(=O)n(-c2ccccc2)c(=Nc2ccccc2)s1	u	u	u	18.4µM*	i	u
SMILES	HT1080 IDH1KD tx	KB-3-1 cytotox	SW480 rereplic	MCF10A rereplic	KB-V1 MDR tox	HT1080-NT tox
Cc1cccc(C)c1OCC(=O)Nc1ccc2c(c1)OCCO2	-7.2%	23.1µM*	80.1%	14.6µM*	u	-11.4%
O=C(Nc1nccs1)c1ccc2c(c1)OCO2	-16.4%	i	-0.3%	16.0%	i	-19.0%
COc1ccccc1N(C)S(=O)(=O)c1ccc(C(=O)NCC(C)C)cc1	4.0%	i	-5.0%	2.2%	23.1µM*	5.4%
O=[N+]([O-])c1ccc(N/N=C/c2c[nH]c3ccccc23)c(S(=O)(=O)Nc2ccc(Cl)cc2)c1	-22.5%	u	20.6µM*	u	u	-2.0%
O=C(COc1cc2oc(=O)c3c(c2cc1Cl)CCCC3)NCc1cccnc1	16.1%	i	-0.8%	6.2%	i	22.6%
CC(C)CCNC1=CC(=O)CC(c2ccccc2)C1 (stereo not given)	u	u	18.4µM*	u	i	u
CS(=O)(=O)Nc1ccc(C2=NN(C(=O)CCCC(=O)O)C(c3cccs3)C2)cc1 (stereo not given)	10.4%	i	-3.0%	-0.5%	i	18.9%
COc1cccc(C2CC(=O)Nc3cc4c(cc32)OCCO4)c1OC(C)C (stereo not given)	-20.1%	u	u	u	u	-8.7%
CCC(CC)C(=O)Nc1cccc(C(=O)N2CCOCC2)c1	12.0%	i	-5.3%	-2.7%	i	1.3%
O=C(O)C1CCCCC1C(=O)Nc1ccccn1 (stereo not given)	6.2%	i	-1.6%	-2.0%	i	7.9%
COc1ccc(OC)c(-c2csc(NC(=O)Cc3ccc(F)cc3)n2)c1	u	i	u	u	i	u
O=C(Cc1ccc(Cl)cc1)Nc1cccc(-c2nnc(-c3ccco3)o2)c1	u	u	-4.3%	14.4%	0.581µM*	u
CCOc1ccccc1C1N(c2ccc(F)cc2)C(=O)C2CCCN21 (stereo not given)	-6.8%	i	-3.8%	12.9%	u	-0.2%
Cc1sc2ncnc(NC3CCN(Cc4ccccc4)CC3)c2c1C	u	u	12.4%	16.8%	1.64µM*	u
COc1ccccc1C(NC(=O)C1CCN(CCOc2ccc(Cl)cc2Cl)CC1)c1ccccn1 (stereo not given)	14.6µM*	i	x	x	i	u
Cc1cc(NC(=O)c2ccccc2Cl)ccc1NC(=O)c1ccccc1Cl	-0.1%	i	-2.5%	2.6%	i	-2.1%
COC(=O)c1[nH]c(C)c(/C(O)=C2\C(=O)C(=O)N(CCN(C)C)C2c2cccs2)c1C (stereo not given)	0.8%	i	1.2%	-1.0%	i	-2.7%
CCN1CCc2nc3sc(C(=O)c4ccccc4)c(N)c3cc2C1	x	8.2µM*	x	x	u	x
O=C(O)COc1ccc(/C=C2\SC(=Nc3ccccc3)N(c3ccccc3)C2=O)cc1	12.3%	i	1.6%	15.8%	i	-2.8%
